# Measured values as given in PubChem BioAssay.
# The source made the active and inactive calls.
# Experiments:
# [1] = tested on: Plasmodium falciparum Sir2 (PF13_0152, Sir2A); assay: Plasmodium falciparum Sir2A binding compounds – biochemical, small-molecule microarray, 635 nm fluorescence, primary screen (AID 1098); conditions: fluorescence 635 nm, higher = more signal;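 further: score merges spot fluorescence intensity with its signal-to-noise ratio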
# [2] = probe aDKK1 binding to arrayed compounds – biochemical, biotinylated probe, 635/667 nm fluorescence, primary screen (AID 1099); conditions: small-molecule microarray, higher = more signal;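 further: score merges 667nm spot fluorescence with signal to noise across triplicate slides; reference of the scale not given here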
# [3] = probe aCHRDL2 binding to arrayed compounds – biochemical, biotinylated probe, 635/667 nm fluorescence, primary screen (AID 1100); conditions: small-molecule microarray, higher = more signal
# [4] = change in splice reporter luminescence, either direction, cell-based, HEK293, spliceosome inhibition project, primary screen (AID 1101); conditions: HEK293 splicing luciferase reporter, 24 h, higher = more signal, called active from +8 up or from −8 down;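 further: HEK293 cells carrying a splicing-competent luciferase reporter gene; test concentration not given here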
# [5] = target: Fibroblast growth factor 10 (Homo sapiens) (UniProt O15520); assay: compounds binding fibroblast growth factor 10 – biochemical, small-molecule microarray, 635 nm fluorescence, primary screen (AID 1102); conditions: FGF10 binding, fluorescence 635 nm, higher = more signal
# Sequence of Fibroblast growth factor 10 (Homo sapiens) (O15520 whole entry, looked up): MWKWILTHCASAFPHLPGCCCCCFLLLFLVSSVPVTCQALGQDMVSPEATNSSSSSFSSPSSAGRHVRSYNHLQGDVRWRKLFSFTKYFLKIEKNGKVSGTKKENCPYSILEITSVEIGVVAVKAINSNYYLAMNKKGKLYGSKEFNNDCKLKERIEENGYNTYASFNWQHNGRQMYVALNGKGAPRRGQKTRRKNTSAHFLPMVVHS
# [6] = tested on: glycogen synthase kinase-3 (GSK3A per assay name; protocol says GSK3B); assay: compounds binding glycogen synthase kinase-3 – biochemical, small-molecule microarray, 635 nm fluorescence, GSK3A, primary screen (AID 1103); conditions: fluorescence 635 nm, higher = more signal; further: the record names both GSK3A and GSK3B
# [7] = target: Epidermal growth factor receptor (Homo sapiens) (UniProt P00533); assay: compounds binding epidermal growth factor receptor – biochemical, small-molecule microarray, 635 nm fluorescence, primary screen (AID 1104); conditions: EGFR binding, higher = more signal;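 further: score merges 667 nm emission intensity with spot signal to noise over triplicate slides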
# Sequence of Epidermal growth factor receptor (Homo sapiens) (P00533 whole entry, looked up): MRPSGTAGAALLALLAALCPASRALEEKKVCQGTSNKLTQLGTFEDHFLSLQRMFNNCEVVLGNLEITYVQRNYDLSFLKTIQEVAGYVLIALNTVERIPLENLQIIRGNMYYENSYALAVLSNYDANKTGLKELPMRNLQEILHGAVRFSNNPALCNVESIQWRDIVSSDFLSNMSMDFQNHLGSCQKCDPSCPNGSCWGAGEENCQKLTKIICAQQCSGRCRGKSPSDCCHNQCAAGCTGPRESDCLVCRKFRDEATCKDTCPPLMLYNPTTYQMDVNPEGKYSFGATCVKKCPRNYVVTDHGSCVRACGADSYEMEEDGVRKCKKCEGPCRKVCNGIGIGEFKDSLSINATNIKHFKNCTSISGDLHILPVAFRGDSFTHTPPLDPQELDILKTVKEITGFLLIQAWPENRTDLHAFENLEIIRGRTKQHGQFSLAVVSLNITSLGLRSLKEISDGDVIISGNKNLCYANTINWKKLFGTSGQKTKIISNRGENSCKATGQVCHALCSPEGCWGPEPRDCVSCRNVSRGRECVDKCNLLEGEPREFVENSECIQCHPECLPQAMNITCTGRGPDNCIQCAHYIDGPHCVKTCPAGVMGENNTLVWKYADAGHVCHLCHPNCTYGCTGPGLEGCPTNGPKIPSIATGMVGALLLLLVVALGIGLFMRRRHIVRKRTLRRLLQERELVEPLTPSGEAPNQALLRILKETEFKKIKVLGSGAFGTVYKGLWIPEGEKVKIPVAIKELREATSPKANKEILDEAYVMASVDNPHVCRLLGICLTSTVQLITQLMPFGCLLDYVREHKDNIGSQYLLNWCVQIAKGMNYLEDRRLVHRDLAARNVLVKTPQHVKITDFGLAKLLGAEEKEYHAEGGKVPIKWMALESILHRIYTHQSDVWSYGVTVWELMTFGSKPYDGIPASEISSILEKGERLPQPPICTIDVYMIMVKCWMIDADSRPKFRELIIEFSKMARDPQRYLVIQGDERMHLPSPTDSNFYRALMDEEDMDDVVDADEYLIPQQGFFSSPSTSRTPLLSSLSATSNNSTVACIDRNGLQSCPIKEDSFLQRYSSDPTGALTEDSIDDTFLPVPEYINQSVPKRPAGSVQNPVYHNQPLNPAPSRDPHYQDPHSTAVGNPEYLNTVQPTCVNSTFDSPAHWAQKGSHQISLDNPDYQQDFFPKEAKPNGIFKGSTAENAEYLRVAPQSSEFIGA
# [8] = target: Follistatin-related protein 3 (Homo sapiens) (UniProt O95633); assay: compounds binding follistatin-related protein 3 – biochemical, small-molecule microarray, 635 nm fluorescence, primary screen (AID 1105); conditions: FSTL3 binding, higher = more signal;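 further: score merges emission near 667 nm and signal to noise per printed spot across three slides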
# Sequence of Follistatin-related protein 3 (Homo sapiens) (O95633 whole entry, looked up): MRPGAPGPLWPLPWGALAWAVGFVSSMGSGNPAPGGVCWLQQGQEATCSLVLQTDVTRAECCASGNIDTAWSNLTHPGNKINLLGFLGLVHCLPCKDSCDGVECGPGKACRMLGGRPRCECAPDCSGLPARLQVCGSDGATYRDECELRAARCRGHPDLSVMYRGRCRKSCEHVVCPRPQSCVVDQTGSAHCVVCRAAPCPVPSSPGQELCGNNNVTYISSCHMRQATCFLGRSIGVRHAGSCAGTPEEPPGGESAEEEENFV
# [9] = target: Dickkopf-related protein 1 (Homo sapiens) (UniProt O94907); assay: small molecules binding DKK1 protein – biochemical, small-molecule microarray, 635 nm fluorescence scan, primary screen (AID 1106); conditions: higher = more signal;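 further: score merges emission near 667 nm with signal to noise over three replicate slides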
# Sequence of Dickkopf-related protein 1 (Homo sapiens) (O94907 whole entry, looked up): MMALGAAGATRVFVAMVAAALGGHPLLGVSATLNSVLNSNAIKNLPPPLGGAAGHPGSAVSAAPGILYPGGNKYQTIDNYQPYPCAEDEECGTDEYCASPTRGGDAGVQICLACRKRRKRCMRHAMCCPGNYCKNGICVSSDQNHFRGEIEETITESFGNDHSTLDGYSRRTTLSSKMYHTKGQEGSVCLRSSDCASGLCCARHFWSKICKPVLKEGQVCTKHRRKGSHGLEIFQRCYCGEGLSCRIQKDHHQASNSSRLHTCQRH
# [10] = tested on: Inhibin beta A chain (activin A); assay: small molecules binding activin A – biochemical, small-molecule microarray, 635 nm fluorescence scan, primary screen (AID 1107); conditions: INHBA, higher = more signal;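 further: mouse activin A protein probed at 4.33 µg/mL on printed slides; score merges bound-protein fluorescence near 667 nm with spot signal-to-noise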
Compound,composite z-score [1],composite z-score [2],composite z-score [3],z-score [4],composite z-score [5],composite z-score [6],composite z-score [7],composite z-score [8],composite z-score [9],composite z-score [10]
CC(=O)NCCCC[C@@H]1NC(=O)[C@@H]2C[C@H](C(=O)NCCCC[N+](C)(C)C)[C@H](c3cccc(OCCO)c3)N2C1=O,1.08,-0.11,0.275,0.677 (inactive),0.766,-0.57,-0.734,1.02,0.232,-0.146
O=C1O[C@H](c2ccccc2)[C@H](c2ccccc2)N2[C@H]1[C@@H](C(=O)N1CCN(c3ncccn3)CC1)[C@]1(C(=O)Nc3ccc(C#CCCO)cc31)[C@H]2c1ccc(OCCO)cc1,1.66,0.115,0.536,-0.0244 (inactive),1.11,1.28,1.12,1.48,0.949,0.463
CCCC[C@@H](O)C1=C(COc2ccccc2)Cn2c(=O)n(-c3ccccc3)c(=O)n2[C@H]1CO,-0.229,-0.396,-0.444,-2.11 (inactive),0.217,0.106,0.111,-0.423,-0.0681,0.606
NC(=O)[C@@H]1[C@H]2C(=O)O[C@H](c3ccccc3)[C@H](c3ccccc3)N2[C@H](c2ccccc2OCCO)[C@@]12C(=O)Nc1ccc(C#CCCO)cc12,1.03,-0.302,0.54,0.305 (inactive),-0.293,-0.802,-0.461,0.118,-0.647,0.233
C[N+](C)(C)CCCCNC(=O)[C@H]1C[C@H]2C(=O)NCC(=O)N2[C@H]1c1ccc(O)cc1,1.29,0.0645,-0.31,-1.01 (inactive),1.42,1.35,1.12,1.44,1.47,0.952
O=C1O[C@H](c2ccccc2)[C@H](c2ccccc2)N2[C@H]1[C@@H](C(=O)N1CCN(c3ncccn3)CC1)[C@]1(C(=O)Nc3ccc(C#CCCO)cc31)[C@H]2c1ccccc1OCCO,1.24,0.0649,0.447,0.105 (inactive),1.15,1.11,0.282,0.501,0.525,-0.14
Cc1cc(C)c(C(O)C2C=CC3C(=O)N(c4ccccc4)C(=O)C3N2Nc2ccc([N+](=O)[O-])cc2)c(C)c1 (stereo not given),1.55,0.74,0.911,0.311 (inactive),0.693,1.3,0.326,1.45,0.275,0.471
C[N+](C)(C)CCCCCCNC(=O)[C@@H]1C[C@@H]2C(=O)NCC(=O)N2[C@@H]1c1ccc(O)cc1,1.43,-0.171,0.135,0.605 (inactive),0.963,0.657,0.0357,1.39,1.19,0.277
C=CCN1C(=O)[C@@]2(O[C@@H](CCn3cc([C@H](O)c4ccccc4)nn3)[C@H]([Si](C)(C)c3ccc(OC)cc3)[C@H]2C)c2cc(NC(=O)c3ccc(OC)cc3)ccc21,0.185,0.041,0.143,-0.345 (inactive),-0.0229,0.0579,-0.128,0.382,0.183,1.07
CC(C)=CCCC(C)=CC(O)C1C=CC2C(=O)N(c3ccccc3)C(=O)C2N1Nc1ccc([N+](=O)[O-])cc1 (stereo not given),1.29,-0.0499,0.77,0.644 (inactive),0.74,1.34,0.0387,0.996,-0.4,0.387
C[C@]12C(=O)N(CCCO)[C@@H]3C(=O)N(c4ccc(Cl)cc4)CC=CC31O[C@@H]1/C=C\CCCOC(=O)C12 (stereo not given in full),1.83,-0.275,0.62,0.158 (inactive),-0.747,-1.07,-0.887,-0.538,-1.01,0.232
CC(C)N1C(=O)c2ccccc2[C@](C)(C(=O)O)[C@@H]1c1ccc(CO)cc1,0.738,0.326,0.855,0.591 (inactive),-0.756,-1.23,-1.35,-0.638,-1.06,0.532
CC(=O)NCCCC[C@@H]1NC(=O)[C@H]2C[C@@H](C(=O)NCCCCCN)[C@@H](c3cccc(OCCO)c3)N2C1=O,0.878,-0.0159,0.366,-1.77 (inactive),0.757,0.4,0.103,0.0957,0.142,0.602
COc1cccc(C)c1NC(=O)O[C@H]1[C@H](OC(=O)Nc2ccccc2)[C@H](OC(=O)Nc2ccccc2)[C@@H](OC)O[C@@H]1CO,1.1,0.245,0.708,0.419 (inactive),0.96,0.0861,-0.0372,0.367,-0.294,0.179
COCCOC(=O)N1C(=O)[C@@]2(c3cc(C#CC4(O)CCCCCC4)ccc31)[C@H](C(=O)N1CCc3cc(OC)c(OC)cc3C1)[C@H]1C(=O)O[C@H](c3ccccc3)[C@H](c3ccccc3)N1[C@@H]2c1ccccc1OCCO,0.517,0.836,0.173,-0.461 (inactive),0.96,1.3,0.887,1.42,1.69,0.701
CCCCC(CC)C(O)C1C=CC2C(=O)NC(=O)C2N1Nc1ccccn1 (stereo not given),0.768,0.189,0.471,1.08 (inactive),0.327,0.493,-0.035,0.768,0.112,1.33
C[N+](C)(C)CCCC[C@@H]1NC(=O)[C@@H]2C[C@H](C(=O)O)[C@H](c3cccc(OCCO)c3)N2C1=O,1.53,-0.066,0.667,-0.11 (inactive),0.11,-0.144,-0.188,-0.492,0.503,0.146
CN(C)C(=O)[C@@]1(CCC(=O)OC(C)(C)C)N=C(c2ccc(OCCCO)cc2)O[C@H]1c1ccccc1N=[N+]=[N-],1.33,0.813,0.837,0.101 (inactive),1.46,0.253,0.334,1.4,0.648,0.707
Cc1ccccc1C(O)C1C=CC2C(=O)N(C)C(=O)C2N1Nc1ccc([N+](=O)[O-])cc1[N+](=O)[O-] (stereo not given),0.878,0.647,0.831,-0.311 (inactive),1.11,1.28,0.226,1.17,-0.53,0.648
CC(C)N1CC=CC23O[C@@H]4C=CCOC(=O)[C@@H]4[C@H]2C(=O)N(CCCCCCO)[C@@H]3C1=O (stereo not given in full),1.99,-0.284,0.143,-0.594 (inactive),0.636,-0.826,-0.997,-0.483,-0.959,0.741
COCCOC(=O)N1C(=O)[C@@]2(c3cc(C#CCCO)ccc31)[C@H](C(=O)NC[C@H](O)c1ccccc1)[C@H]1C(=O)O[C@H](c3ccccc3)[C@H](c3ccccc3)N1[C@@H]2c1ccccc1OCCO,0.506,0.437,0.426,-0.183 (inactive),1.32,1.33,0.938,1.41,1.06,0.95
CC1(C)[C@@H]2CC(C(O)C3C=CC4C(=O)N(c5ccccc5)C(=O)C4N3Nc3ccccc3F)=C[C@@H]1C2 (stereo not given in full),1.4,0.26,0.471,-1.75 (inactive),1.34,1.31,0.4,1.31,0.122,0.603
C=CCN1C(=O)[C@@]2(O[C@@H](CCO)[C@H]([Si](C)(C)c3ccc(OC)cc3)[C@H]2C)c2cc(NC(=O)[C@H](C)O)ccc21,1.53,-0.474,-0.0061,-2.46 (inactive),1.26,1.3,-0.242,0.254,0.147,-0.156
CN(C)C(=O)[C@@]1(CCC(=O)OC(C)(C)C)COC(c2ccc(OCCCO)cc2)=N1,0.999,0.66,0.945,0.351 (inactive),0.625,-0.459,-0.785,-0.326,-1.19,0.279
COc1ccc(CCNC(=O)[C@@H]2c3ccccc3C(=O)N(Cc3ccccc3)[C@H]2c2ccc(CO)cc2)cc1,1.23,-0.0548,0.693,-0.575 (inactive),0.847,0.432,-0.25,0.84,-0.0051,0.309
[N-]=[N+]=NCc1ccccc1C[C@@]1(C(=O)NCCN2CCOCC2)N=C(c2ccc(OCCCO)cc2)O[C@@H]1c1ccccc1CN=[N+]=[N-],0.668,0.914,0.491,0.139 (inactive),1.15,0.602,0.244,1.29,0.855,0.817
O=C(O)[C@]1(CCS(=O)(=O)c2ccccc2)N=C(c2ccc(OCCCO)cc2)O[C@@H]1c1ccccc1,0.74,1.21,1.04,0.149 (inactive),0.216,0.439,-0.422,-0.564,-0.402,0.849
Cc1ccc(F)cc1S(=O)(=O)N[C@@H]1CCN(C(=O)c2ccc(OC(C)C)cc2)C1,0.416,-0.274,-0.734,-0.0035 (inactive),0.969,1,0.5,1.34,0.463,0.0062
